# Source: PubChem BioAssay (Tox21)
# Results filed as inconclusive are left out. Unmarked numbers belong to inactive results. The call rests on the fitted dose curve.
# Experiment: Nuclear factor erythroid 2-related factor 2/antioxidant responsive element (Nrf2/ARE) small molecule agonists: luciferase reporter gene qHTS assay in human keratinocytes (AID 1919969); further: nearly all actives have a fitted effect of over 35% in size
# Conditions: KeratinoSens HaCaT ARE-luciferase, luminescence, 24 h; series mostly up to 92.4 µM; activity, positive = activation: at the top concentration
# On the % scale 0 is the no-effect control and ±100 the full control effect.
row,Structure (SMILES),"activity, positive = activation"
1,Nc1nc(=O)n([C@@H]2O[C@H](CO)[C@@H](O)[C@@H]2F)cc1I,-0.978% [at 42.5 µM]
2,Cc1cc(C)cc(O)c1,-5.01%
3,COc1cc(C(=O)N2CCOCC2)cc(OC)c1OC,-4.99% [at 42.5 µM]
4,CCCO,-6.25%
5,CC12CCC(C1)C(C)(C)C2O (configuration not stated),-0.239%
6,[O]=[Zr],-2.01%
7,C1CCC(SSC2CCCCC2)CC1,17.4%
8,CCCC[C@H]1CN(CC2CCOCC2)C(=O)OC12CCN(C1(C)CCN(C(=O)c3c(C)ncnc3C)CC1)CC2,-3.69%
9,Cc1ccccc1S(=O)(=O)O,-1.77%
10,NC(=O)c1ccc(N)cc1,-15.3%
11,FC(F)(F)C(Cl)Br (configuration not stated),-6.44%
12,CCCCCCCCSCCO,7.1%
13,Cc1ccccc1C(N)=O,-5.37%
14,CC12CC3CC(C)(C1)CC(N)(C3)C2,3.59% [at 42.5 µM]
15,O[C@@H]([C@H](O)[C@H](O)CBr)[C@H](O)CBr,-5.17%
16,CCOc1ccc(N)c([N+](=O)[O-])c1,-1.51%
17,CC(=O)NCc1c(I)c(NC(C)=O)c(I)c(C(=O)O)c1I,3.55% [at 42.5 µM]
18,Nc1cc([N+](=O)[O-])ccc1Cl,8.12%
19,Cc1c(C(=O)c2c[nH]n(C)c2=O)ccc(S(C)(=O)=O)c1C1=NOCC1,-7.86% [at 42.5 µM]
20,CC(C[N+](C)(C)C)OC(N)=O (configuration not stated),-11.7% [at 42.5 µM]
21,O=S(=O)(O)c1ccccc1O,1.06%
22,Cc1cccc(N(C)C)c1,3.18%
23,OCC1CCC(CO)CC1 (configuration not stated),-5.32%
24,C=CCOC(=O)CCCCCC,10.6%
25,CCN(CC)S(=O)(=O)c1ccc(C(=O)O)cc1,0.776% [at 42.5 µM]
26,NNS(=O)(=O)c1ccc(Oc2ccc(S(=O)(=O)NN)cc2)cc1,3.82%
27,O=Cc1ccc(C(=O)O)cc1,4.35%
